# Experimental data from PubChem BioAssay.
# Values without a mark were called inactive. Active and inactive are the calls of the source.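 The calls were made as follows, unless noted: active = mean inhibition above 46.68%, the untreated control wells mean plus 3 SD; inactive = the rest.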
# Tested on: transactivating tegument protein VP16 (Human herpesvirus 1), Gal4-VP16 luciferase reporter
# Experiment: VP16 transactivation inhibitors, counter-screen for SRC3 inhibitor project, cell-based, luminescence, high throughput (AID 588794; in the data active = inhibition above about 30%)
# Details: mammalian cells, VP16-driven luciferase reporter luminescence; at 3.6 µM; active compounds read high
row,Compound,inhibition
1,C[n+]1c2n(c3ccccc31)N=C(c1ccccc1)CS2,37.2% (active)
2,CC(=O)Nc1ccc(S(=O)(=O)c2ccnc3cc(Cl)ccc23)cc1,44.1% (active)
3,CC(C)c1ccc(-c2csc(NC(=O)c3cccs3)c2C(=O)O)cc1,18.6%
4,COc1cc(-c2cc3nc4ccccc4n3c(N)c2C#N)cc(OC)c1OC,-16.8%
5,CC(C)(C)c1ccc(/C=C2\SC(=O)N(CCNC(=O)c3cccc(S(=O)(=O)N4CCOCC4)c3)C2=O)cc1,-19.8%
6,c1ccc2c(-c3cncc4ccccc34)cncc2c1,32.7% (active)
7,COc1cc(OC)c2nc(C)c3c(c2c1)N(c1ccc(O)cc1)CC3,37.7% (active)
8,CCOC(=O)C(=Cc1cc(=O)c(OC)co1)C(=O)OCC,52.1% (active)
9,O=C(c1ccncc1)N(Cc1cc2ccccc2[nH]c1=O)C1CCCCC1,23.2%
10,O=C(CCCOc1ccc(Cl)cc1Cl)N/N=C/c1ccccc1O,22.3%
11,O=C(N/N=C/c1ccc(O)cc1O)/C(=C/c1ccccc1)CCO,20.7%
12,NC(=S)N/N=C1\CCSc2ccc(Cl)cc21,22.9%
13,CCC(=O)Nc1cc2nn(-c3ccc(C)cc3)nc2cc1C,-33.2%
14,O=C(COc1ccccc1O)NNc1ccccc1,24%
15,O=C(N/N=C/c1ccccc1O)/C(=C/c1ccccc1)CCO,18.1%
16,CC(C)n1cc(/C=C/c2cc[n+](C)cc2)c2ccccc21,21%
17,Cc1nn(-c2ccccc2)c(Cl)c1C(=O)N1CCN(c2ncnc3c2cnn3-c2ccccc2)CC1,31.4% (active)
18,OCCNc1c2ccccc2nc2ccccc12,40.4% (active)
19,Cc1nc2ccc(NC(=O)c3ccc(Cl)c(S(=O)(=O)N(C)c4ccccc4)c3)cc2s1,35.7% (active)
20,O=C1C(F)=CC(COC(c2ccccc2)(c2ccccc2)c2ccccc2)OC1n1cc(F)c(=O)[nH]c1=O (stereo not given),60.3% (active)

row,Compound,inhibition
1,Nc1ncnc(NCc2ccc(F)cc2)c1[N+](=O)[O-],29.8% (active)
2,O=C(NC(=O)N1CCN(c2cccc(Cl)c2)CC1)c1ccccc1,43.6% (active)
3,Cc1c(-c2ccccc2)oc2c(C(=O)N3CCN(c4ccc([N+](=O)[O-])cc4)CC3)cccc2c1=O,32.5% (active)
4,COc1ccc(Nc2nc(N3CCCC3)nc3ccccc23)c(OC)c1,37.1% (active)
5,O=C(Nc1nc(-c2ccc(S(=O)(=O)N3CCCC3)cc2)cs1)C1COc2ccccc2O1 (stereo not given),-0.16%
6,COC(=O)c1cc2c(n1S(=O)(=O)c1ccc(C)cc1)C(=O)C(=O)c1[nH]cc(C(=O)OCc3ccccc3)c1-2,93.6% (active)
7,NNC(=O)C(=O)Nc1ccc(O)cc1,8.64%
8,CCN(CC)S(=O)(=O)c1ccc(/C=C/C(=O)Nc2ccc(F)c(F)c2F)cc1,30.7% (active)
9,O=C(CCSc1nc2ccccc2s1)N/N=C/c1c(O)ccc2ccccc12,23.7%
10,CCCOc1ccc(/C=N/Nc2ccccc2[N+](=O)[O-])c(O)c1,5%
11,O=C(N/N=C/c1cc(Br)ccc1O)c1ccncc1,34.2% (active)
12,O=C1CC(c2ccc3c(c2)OCO3)Sc2nc3ccccc3n21 (stereo not given),-34.8%
13,Cc1cc(=O)[nH]c(Nc2cccc(Br)c2)n1,23.7%
14,CN(CC1CCCO1)S(=O)(=O)c1ccc(C(=O)Nc2nc3cc4c(cc3s2)OCO4)cc1 (stereo not given),39.8% (active)
15,O=C(CSC1=NCCS1)Nc1ccnc2ccccc12,37.7% (active)
16,Cc1ccc(NC(=O)CCC(=O)N/N=C/c2ccc(O)cc2O)cc1,7.07%
17,COc1ccc(C(=O)N/N=C/c2cc(Br)ccc2O)cc1OC,37.5% (active)
18,Nc1nc(=O)n(C2OC(CO)C(O)C2O)cc1F (stereo not given),31.5% (active)
19,O=C(Nc1ccc(Cn2cccn2)cc1)c1ccc(COc2cccc(Br)c2)cc1,42.6% (active)
20,Cc1ccc(C2CC(C(F)(F)F)n3nc(C(=O)NCc4c(C)nn(C)c4C)c(Cl)c3N2)cc1 (stereo not given),15.1%

# Biological target: Nuclear receptor coactivator 1 (Homo sapiens) (UniProt Q15788)
# Sequence (Q15788 whole entry, looked up): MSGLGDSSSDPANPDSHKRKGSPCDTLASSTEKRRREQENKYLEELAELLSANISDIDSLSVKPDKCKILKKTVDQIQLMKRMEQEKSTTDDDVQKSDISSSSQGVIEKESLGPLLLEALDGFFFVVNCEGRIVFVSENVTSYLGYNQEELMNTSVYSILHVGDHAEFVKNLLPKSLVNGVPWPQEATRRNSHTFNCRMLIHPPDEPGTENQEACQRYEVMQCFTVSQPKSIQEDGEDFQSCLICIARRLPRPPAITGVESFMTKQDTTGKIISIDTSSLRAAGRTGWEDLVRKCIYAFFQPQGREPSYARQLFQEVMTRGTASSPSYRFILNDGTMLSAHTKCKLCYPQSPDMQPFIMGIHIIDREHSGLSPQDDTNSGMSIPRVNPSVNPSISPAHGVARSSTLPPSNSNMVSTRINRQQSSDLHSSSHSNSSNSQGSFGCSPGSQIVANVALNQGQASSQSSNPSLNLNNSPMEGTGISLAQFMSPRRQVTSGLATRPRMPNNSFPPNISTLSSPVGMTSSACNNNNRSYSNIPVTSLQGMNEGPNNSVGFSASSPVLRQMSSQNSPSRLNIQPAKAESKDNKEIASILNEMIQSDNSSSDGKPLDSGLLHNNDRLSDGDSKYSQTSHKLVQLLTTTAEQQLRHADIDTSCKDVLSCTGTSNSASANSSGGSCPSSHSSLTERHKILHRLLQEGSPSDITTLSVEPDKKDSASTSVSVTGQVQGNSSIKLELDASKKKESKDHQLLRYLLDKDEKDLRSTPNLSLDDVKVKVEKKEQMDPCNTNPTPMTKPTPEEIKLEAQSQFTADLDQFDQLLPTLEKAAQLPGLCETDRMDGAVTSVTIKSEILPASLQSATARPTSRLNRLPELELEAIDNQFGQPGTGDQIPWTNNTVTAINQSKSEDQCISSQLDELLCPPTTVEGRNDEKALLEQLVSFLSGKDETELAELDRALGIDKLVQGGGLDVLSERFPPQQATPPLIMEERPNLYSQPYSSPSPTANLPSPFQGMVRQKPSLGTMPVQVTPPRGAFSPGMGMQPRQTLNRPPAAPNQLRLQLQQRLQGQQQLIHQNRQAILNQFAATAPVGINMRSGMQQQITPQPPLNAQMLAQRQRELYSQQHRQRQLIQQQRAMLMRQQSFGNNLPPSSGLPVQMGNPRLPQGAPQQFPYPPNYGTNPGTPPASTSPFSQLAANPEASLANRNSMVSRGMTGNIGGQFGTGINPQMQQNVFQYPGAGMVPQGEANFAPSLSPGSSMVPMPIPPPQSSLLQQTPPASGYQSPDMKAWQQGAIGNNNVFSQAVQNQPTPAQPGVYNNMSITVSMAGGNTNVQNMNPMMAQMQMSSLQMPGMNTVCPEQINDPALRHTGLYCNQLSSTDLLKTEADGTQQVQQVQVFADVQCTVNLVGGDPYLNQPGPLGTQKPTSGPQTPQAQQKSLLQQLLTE
# Experiment: SRC1 coactivator transcriptional activity inhibitors, confirmation, cell-based, luminescence, quadruplicate (AID 588820);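 also: 0% = DMSO wells and 100% = gossypol 36 µM treated wells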
# Details: HEK293 GAL4-SRC1 luciferase reporter, at 3.6 µM, active compounds read high
row,Compound,inhibition
1,C[n+]1c2n(c3ccccc31)N=C(c1ccccc1)CS2,-2.14%
2,CC(=O)Nc1ccc(S(=O)(=O)c2ccnc3cc(Cl)ccc23)cc1,47% (active)
3,CC(C)c1ccc(-c2csc(NC(=O)c3cccs3)c2C(=O)O)cc1,-2.31%
4,COc1cc(-c2cc3nc4ccccc4n3c(N)c2C#N)cc(OC)c1OC,-42.6%
5,CC(C)(C)c1ccc(/C=C2\SC(=O)N(CCNC(=O)c3cccc(S(=O)(=O)N4CCOCC4)c3)C2=O)cc1,-58.1%
6,c1ccc2c(-c3cncc4ccccc34)cncc2c1,36.4%
7,COc1cc(OC)c2nc(C)c3c(c2c1)N(c1ccc(O)cc1)CC3,12.8%
8,CCOC(=O)C(=Cc1cc(=O)c(OC)co1)C(=O)OCC,-0.65%
9,O=C(c1ccncc1)N(Cc1cc2ccccc2[nH]c1=O)C1CCCCC1,42.2%
10,O=C(CCCOc1ccc(Cl)cc1Cl)N/N=C/c1ccccc1O,29.5%
11,O=C(N/N=C/c1ccc(O)cc1O)/C(=C/c1ccccc1)CCO,31.7%
12,NC(=S)N/N=C1\CCSc2ccc(Cl)cc21,6.53%
13,CCC(=O)Nc1cc2nn(-c3ccc(C)cc3)nc2cc1C,-102%
14,O=C(COc1ccccc1O)NNc1ccccc1,-12.2%
15,O=C(N/N=C/c1ccccc1O)/C(=C/c1ccccc1)CCO,20%
16,CC(C)n1cc(/C=C/c2cc[n+](C)cc2)c2ccccc21,16.8%
17,Cc1nn(-c2ccccc2)c(Cl)c1C(=O)N1CCN(c2ncnc3c2cnn3-c2ccccc2)CC1,4.61%
18,OCCNc1c2ccccc2nc2ccccc12,5.64%
19,Cc1nc2ccc(NC(=O)c3ccc(Cl)c(S(=O)(=O)N(C)c4ccccc4)c3)cc2s1,3.35%
20,O=C1C(F)=CC(COC(c2ccccc2)(c2ccccc2)c2ccccc2)OC1n1cc(F)c(=O)[nH]c1=O (stereo not given),-11.1%

row,Compound,inhibition
1,Nc1ncnc(NCc2ccc(F)cc2)c1[N+](=O)[O-],52.7% (active)
2,O=C(NC(=O)N1CCN(c2cccc(Cl)c2)CC1)c1ccccc1,17.9%
3,Cc1c(-c2ccccc2)oc2c(C(=O)N3CCN(c4ccc([N+](=O)[O-])cc4)CC3)cccc2c1=O,45.9%
4,COc1ccc(Nc2nc(N3CCCC3)nc3ccccc23)c(OC)c1,5.96%
5,O=C(Nc1nc(-c2ccc(S(=O)(=O)N3CCCC3)cc2)cs1)C1COc2ccccc2O1 (stereo not given),-8.23%
6,COC(=O)c1cc2c(n1S(=O)(=O)c1ccc(C)cc1)C(=O)C(=O)c1[nH]cc(C(=O)OCc3ccccc3)c1-2,81.9% (active)
7,NNC(=O)C(=O)Nc1ccc(O)cc1,-20.1%
8,CCN(CC)S(=O)(=O)c1ccc(/C=C/C(=O)Nc2ccc(F)c(F)c2F)cc1,3.76%
9,O=C(CCSc1nc2ccccc2s1)N/N=C/c1c(O)ccc2ccccc12,36%
10,CCCOc1ccc(/C=N/Nc2ccccc2[N+](=O)[O-])c(O)c1,-59.5%
11,O=C(N/N=C/c1cc(Br)ccc1O)c1ccncc1,26.4%
12,O=C1CC(c2ccc3c(c2)OCO3)Sc2nc3ccccc3n21 (stereo not given),-110%
13,Cc1cc(=O)[nH]c(Nc2cccc(Br)c2)n1,34.2%
14,CN(CC1CCCO1)S(=O)(=O)c1ccc(C(=O)Nc2nc3cc4c(cc3s2)OCO4)cc1 (stereo not given),0.14%
15,O=C(CSC1=NCCS1)Nc1ccnc2ccccc12,27.5%
16,Cc1ccc(NC(=O)CCC(=O)N/N=C/c2ccc(O)cc2O)cc1,20.4%
17,COc1ccc(C(=O)N/N=C/c2cc(Br)ccc2O)cc1OC,22%
18,Nc1nc(=O)n(C2OC(CO)C(O)C2O)cc1F (stereo not given),40.1%
19,O=C(Nc1ccc(Cn2cccn2)cc1)c1ccc(COc2cccc(Br)c2)cc1,-34.7%
20,Cc1ccc(C2CC(C(F)(F)F)n3nc(C(=O)NCc4c(C)nn(C)c4C)c(Cl)c3N2)cc1 (stereo not given),-7%
